Compounds without any hit were thinned out: in the full panel of roughly 83,000, 20% have a hit.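 Values shown are percent growth following 48 h exposure of cells in 96-well plates to a single concentration of compound; below 10 was considered active.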 Calls of active or inactive are those of the source.

The test system of the assay is RPMI-8226 leukemia. As to the kind of experiment: NCI-60 one-dose screen, 48 h (100 = growth as untreated, 0 = no growth, -100 = all killed). The note with it: 10 µM. As to the method: Growth inhibition of the RPMI-8226 human tumor cell line is measured as a screen for anti-cancer activity. Cells are grown in 96 well plates and exposed to the test compound for 48 hours. Compounds are tested at a single concentration, which is 10^-5 M for most compounds. The reported endpoint is percent growth (GI% or GIPRCNT), where numbers from 0 - 100% represent growth inhibition, and numbers from -100% - 0 represent cell death. For example, a value of 40 represents 60% growth inhibition. A value of 0 means no net growth occurred over the course of the experiment. A value of -40 indicates 40% of cells at the beginning of the experiment died by the end of the experiment. A value of -100 means all cells are dead at the end of the experiment.
NCI-60 Human Tumor Cell Lines Screen was performed using the standard one-dose NCI protocol, which is described in more detail at https://dtp.cancer.gov/discovery_development/nci-60/default.htm.
Compounds with GIPRCNT values below 10 were considered active. Activity score was based on GIPRCNT using the following formula: […]
Score is 0 for GIPRCNT values of 100 or above, 50 for GIPRCNT values of 0, and 100 for GIPRCNT values of -100.
Consider `Cc1cc(C)c2c(Nc3ncnc4c3sc3nc(C)cc(C)c34)n[nH]c2n1`, for which the growth is 98.9% (inactive). As for `O=C1CC(c2cccc(-c3cccnc3)c2)=Nc2ccc(Br)cc2N1`, the figure is 40.7% (inactive); as for `CCCCCCCCCCCCc1ccc(C(=O)/C=C/C(=O)O)cc1`, 6.04% (active). Consider `COc1cc(-c2nc3ccccc3[nH]2)ccc1OCC(=O)N=Nc1c(O)[nH]c2ccccc12`, for which the growth is 25.8% (inactive). Then `Oc1ccccc1-c1nnc(Cn2c(Cc3cccc4ccccc34)nc3ccccc32)o1`, with 95.8% (inactive); and `COc1ccccc1CNCCCN1C(=O)c2ccc3c4c(ccc(c24)C1=O)C(=O)N(CCCNCCNCCCN)C3=O`, with 60.8% (inactive). Then `O=C(O)CNS(=O)(=O)c1ccc(OCCOc2ccc(S(=O)(=O)NCC(=O)O)cc2)cc1`, with 109% (inactive). As for `COc1ccc(C2=Cc3ccc(OC(C)=O)cc3OC2)cc1`, the figure is 83.4% (inactive); as for `O=C(CCc1ccccc1)N1CCN(C(=O)CCc2ccccc2)CC1`, 92.3% (inactive).

As for `C#CCNCCN1C(=O)c2ccc3c4c(ccc(c24)C1=O)C(=O)N(CCNCC#C)C3=O`, the growth is 45.3% (inactive). For the compound `O=C1/C(=C/c2cccs2)CCC/C1=C\c1cccs1`, the growth was 57.5% (inactive). Then `COc1ccc(-c2nc(NC(=O)CS(=O)(=O)c3ccc(F)cc3)sc2C)cc1`, with -0.965% (active); and `COc1ccc(C2CC(c3ccc(-c4ccccc4)cc3)=NN2c2ccc(S(N)(=O)=O)cc2)cc1` (stereo not given), with 57.2% (inactive); and `Nc1ccc(C2=CC(c3ccc(Cl)cc3)N3C=CSC3=N2)cc1` (stereo not given), with -21.3% (active). Regarding `Nc1ccc(Sc2ccc3c4c2cccc4c(=O)n2c4ccccc4nc32)cc1`, the growth was 50.2% (inactive). Then `C=CCN1C(=O)/C(=C\c2ccc3c(c2)CCC3)SC1=S`, with 91.9% (inactive); and `CCN(CC)CCCOC(=O)Nc1ccccc1Cl`, with 97.3% (inactive).

On to `Nc1cc2c(cc1Cl)-c1ccc(Cl)cc1C2=O`, for which the growth is 88.8% (inactive).

Regarding `CC(C)(C)CC(C)(C)c1ccc(O)c(Cc2ccc(Cl)cc2Cl)c1`, the growth was -10.7% (active). As for `C=CCn1ccc(=O)nc1SC`, the figure is 108% (inactive); as for `CCc1c(C)[nH]c(=O)c(C(N)=O)c1C#N`, 105% (inactive).

For the compound `O=C(NNC(=O)c1ccncc1)Nc1ccc([N+](=O)[O-])cc1`, the growth was 102% (inactive). As for `CC(=O)O[C@H]1CC[C@@]2(C)[C@@H](CC[C@@H]3[C@@H]2CC[C@]2(C)C=C(C=O)C[C@@H]32)C1`, the figure is 8.64% (active). Then `O=C(COc1ccc(Cl)cc1Cl)Oc1coc(CSc2nc3ccccc3s2)cc1=O`, with 87% (inactive). Then `COC(=O)c1cnc2c(c1)Oc1ccccc1-c1ccnn1-2`, with 95% (inactive). Consider `CCOC(=O)CNC(=O)Nc1ccc(Oc2ccc(NC(=O)NCC(=O)OCC)cc2)cc1`, for which the growth was 99.9% (inactive).

As to `COc1cc(CSc2nc3ccc(Cl)cc3c(=O)n2Cc2ccccc2)cc(OC)c1OC`, the growth was 68.7% (inactive). With `CCOc1nc(-c2ccccc2)cc2c(O)c(C(=O)NC(C)C)[nH]c(=O)c12`, the growth was 40.1% (inactive). As for `COc1ccc(Nc2ccnc(N3CCN(c4ccnc5cc(Cl)ccc45)CC3)n2)cc1`, the figure is -23.1% (active); as for `CC(=O)Nc1nc(C)c(C(=O)NNC=O)s1`, 118% (inactive). Then `COc1ccc(-c2nc(-c3ccccc3)c(-c3ccccc3)[nH]2)cc1OC1CCCC1`, with 56.6% (inactive). Regarding `O=c1oc2cc(OS(=O)(=O)C3CC3)ccc2c2c1CCCCCC2`, the growth is 49.3% (inactive). As for `O=C(c1ccc(Cl)cc1)c1no[n+]([O-])c1C(=O)c1ccc(Cl)cc1`, the figure is 35.5% (inactive); as for `COc1ccc2nc(/C=C/c3ccc(N(C)C)cc3)sc2c1`, 104% (inactive). As for `N#C/C(=C/c1cc([N+](=O)[O-])ccc1Cl)C(N)=O`, the figure is 68.7% (inactive). Then `CC(C)(C)c1ccc(OCCCCCCN2CCNCC2)cc1`, with 0.146% (active). `COc1ccc(C2=NNC(c3sc(Cl)nc3Cl)C2)cc1` (stereo not given): the growth is 81% (inactive). Then `COc1ccc(Cn2cc3c(c2-c2cc(OC)c(OC)c(OC)c2)CCc2cnoc2-3)cc1[N+](=O)[O-]`, with 27.9% (inactive). For the compound `CC(CNC(Cc1ccccc1)c1ccccc1)NC(Cc1ccccc1)c1ccccc1` (stereo not given), the growth is -34.6% (active).

On to `O=[N+]([O-])c1ccc(-c2nc(Cl)c3c(n2)CCCC3)o1`, for which the growth was 85.3% (inactive).

The record behind these values is PubChem BioAssay (NCI).
